HTT promoter inh: Primary qHTS for Identification of Small Molecule Inhibitors of Huntingtin Promoter Activity; HEK293 HTT promoter firefly luciferase reporter, 24 h; Potency, µM (series often up to 57.5 µM), without a hit: top-dose activity change, negative = inhibition, actives largely listed as inhibitors; 48,000 tested, 0.93% active; note: nearly all actives have a fitted effect of over 50% in size
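Firefly luciferase signal from promoter-reporter HEK293 cells was scaled between vehicle (0%) and zero RLU (-100%). Compounds were tested at final concentrations of up to 57.5 uM over 24 h at 37 degrees C. PTC124 at 50 uM final served as control inhibitor.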
NTMT1 inh: Primary qHTS for Inhibitors of N-terminal methyltransferase 1 (NTMT1): MTaseGlo Assay; N-terminal Xaa-Pro-Lys N-methyltransferase 1 (Homo sapiens), Q9BV86; NTMT1 MTase-Glo SAH luminescence, purified enzyme; Potency, µM (highest dose often 114 µM), without a hit: top-dose activity change, negative = inhibition, usual class: inhibitors; 59,000 tested, 2.5% active; AID 1645870, 2021;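 note: plate controls were DMSO vehicle for no effect and no enzyme for full effect; nearly all actives have a fitted effect of over 65% in size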
GALC G270D act: A Novel Cell-Based Assay to Identify Small Molecules for B -Galactocerebrosidase; Potency, µM (series often up to 57.5 µM), actives largely listed as activators; AID 1159614, 2016; 45,000 tested, 0.1% active; 145M-Twi-hGALC-G270D cells (Twitcher mouse brain line with human GALC G270D), HMU-beta-Gal fluorescence, 48 h; note: 0% is about no effect; nearly all actives have a fitted effect of over 65% in size
Target sequence (P54803 whole entry G286D): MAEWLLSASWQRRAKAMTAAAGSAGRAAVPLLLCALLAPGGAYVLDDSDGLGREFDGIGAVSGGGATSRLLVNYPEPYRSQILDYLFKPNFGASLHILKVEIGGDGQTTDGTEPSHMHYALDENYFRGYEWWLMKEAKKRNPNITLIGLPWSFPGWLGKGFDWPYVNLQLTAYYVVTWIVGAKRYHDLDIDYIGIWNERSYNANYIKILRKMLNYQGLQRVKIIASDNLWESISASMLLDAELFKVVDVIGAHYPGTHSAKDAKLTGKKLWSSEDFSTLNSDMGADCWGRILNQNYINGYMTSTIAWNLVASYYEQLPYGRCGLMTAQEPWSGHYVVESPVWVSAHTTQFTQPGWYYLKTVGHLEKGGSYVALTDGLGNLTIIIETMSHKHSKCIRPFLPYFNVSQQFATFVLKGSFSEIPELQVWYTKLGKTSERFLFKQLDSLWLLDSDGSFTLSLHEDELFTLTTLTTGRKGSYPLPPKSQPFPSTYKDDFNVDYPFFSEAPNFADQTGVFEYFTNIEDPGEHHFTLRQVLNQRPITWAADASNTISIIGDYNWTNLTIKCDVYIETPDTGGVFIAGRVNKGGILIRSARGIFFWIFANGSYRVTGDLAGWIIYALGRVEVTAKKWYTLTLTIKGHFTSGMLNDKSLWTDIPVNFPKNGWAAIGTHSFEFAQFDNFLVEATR
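Fluorogenic HMU-b-Gal hydrolysis (0.1 mM final, pH 5.2 citrate-phosphate with 1 mg/mL sodium taurocholate; carbonate stop buffer) measures mutant GALC activity after compound treatment of live 145M-Twi Twitcher brain cells stably carrying human GALC-G270D, with wild-type GALC line alongside; activation sought.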
HTT-AS act: Primary qHTS for Identification of Small Molecule Activators of Huntingtin-Antisense Promoter Activity. HEK293 HTT-AS promoter firefly luciferase reporter, 24 h; response scale: percent change from vehicle, -100% = no light. Potency, µM (top dose mostly 57.5 µM), without a hit: top-dose activity change, positive = activation, hits mostly activators. 48,000 tested, 0.24% active; note: nearly all actives have a fitted effect of over 55% in size
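Firefly luciferase readout (Dual-Glo, 10 min RT) after 24 h, 37 °C compound exposure (final up to 57.5 uM) of HEK293 reporter cells cultured 24 h beforehand; PTC124 at 50 uM final as control inhibitor; activity scaled vehicle 0%, zero RLU -100%.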
Starred values were filed as active, the others as inactive; i = inactive; ? = inconclusive; . = no result given; ! = not confirmed by another sample; [ ] = remark or other dose. Only some compounds are listed: those with a hit (about 2.7% of all), similar ones and a draw of the others. Calls come from the whole dose curve; as a rule, active = well fitted curve in the direction sought with a large enough effect; inconclusive = small, poorly fitted or top-dose-only effect, or another doubt; inactive = no such curve, though single readings can be large; an effect the other way counts as inactive or inconclusive. Potency is the fitted concentration of half-maximal effect.

SMILES	HTT promoter inh	NTMT1 inh	GALC G270D act	HTT-AS act
Cc1cc2nn(-c3ccccc3)nc2cc1NC(=O)Cc1ccc(Cl)cc1	91.8%	0.2%	i	?
COC(=O)C1=CO[C@@H](O[C@@H]2O[C@H](CO)[C@@H](O)[C@H](O)[C@H]2O)[C@H]2[C@@H]1C=C[C@@]21C=C([C@H](C)O)C(=O)O1	.	9.3%[29.8 µM]	.	.
C=C1CC[C@@H]2C(C)(C)CCC[C@@]2(C)[C@@H]1CC/C(=C/C(=O)OC)COC(C)=O	.	8.9%[29.8 µM]	.	.
C=C(C)C(=O)O[C@H]1CC2=CC(C/C(C)=C\[C@H]3OC(=O)C(=C)[C@H]13)OC2=O (stereo partly specified)	.	7.2%[29.8 µM]	.	.
CCC(=C(c1ccc(O)cc1)c1ccc(OCCNC)cc1)c1ccccc1	?	24.1µM*	.	-28.1%
CC1CCN(S(=O)(=O)c2ccc3c(c2)oc(=O)n3CC(=O)NC(C)c2ccccc2)CC1 (stereo unspecified)	14.1µM*	3.8%	i	-34.5%
CN1C/C=C/CCOc2cccc(c2)-c2ccnc(n2)Nc2cccc(c2)C1	.	39.8µM*	.	.
COc1ccc(CNc2oc(-c3ccc(COc4ccc(Cl)cc4)o3)nc2C#N)cc1	22.4µM*	6.0%	i	-60.4%
Cc1c(C)n(Cc2ccccc2)c2ccc(C(=O)OCCN(C)C)cc12	-8.2%	5.62µM*	i	-3.3%
Cc1cccc(NC(=O)c2c(NC(=O)C(F)(F)F)sc3c2CCCCC3)c1	2µM*	10µM*	i	-92.2%
Cn1cc(-c2cnn3c(N)c(Br)c([C@@H]4CCCNC4)nc23)cn1	.	35.5µM*!	.	.
COc1ccccc1-c1cc2nc(C)c(CCC(=O)NCc3cccc(Cl)c3)c(C)n2n1	12.6µM*	89.1µM*	i	-80.0%
Nc1ncnc2c1c(-c1ccc(Oc3ccccc3)cc1)nn2[C@@H]1CCCNC1	.	-1.2%[57.5 µM]	.	.
Cc1cccc(CNc2ccnc(-c3ccc(C(F)(F)F)cc3)n2)c1	.	15.3%	.	.
Cc1cn(C)c(CC(=O)N2CCN(c3cccc(C(F)(F)F)c3)CC2)c1C(=O)O	?	-7.0%	i	-20.5%
CC(C)OCCCNc1ncnc2sc3c(c12)CCCC3	?	50.1µM*	i	-39.0%
COc1ccc(-c2noc(N3CCC(C(=O)N4CCN(c5ccccc5F)CC4)CC3)n2)cc1	?	12.8%	i	-47.7%
COc1cc(O)c(C(CC(=O)N2CCCC(CN3CCCCC3)C2)c2ccc3c(c2)OCO3)c(OC)c1 (stereo unspecified)	.	-9.0%[228 µM]	.	.
COc1ccc(C(=O)N2c3ccccc3C(C)(c3ccc(Cl)cc3)CC2(C)C)cc1 (stereo unspecified)	?	1.1%	i	-42.5%
O=C1Nc2ccccc2/C1=C\c1ccc([N+](=O)[O-])cc1	.	-16.6%	.	.
CC(C)(C#CCSc1nnc(-c2cccc3ccccc23)o1)OC(=O)c1ccc(F)cc1	.	4.9%	.	.
Cc1cc(SCc2sc(-c3ccc(C(F)(F)F)cc3)nc2C)ccc1OCC(=O)O	14.0%	79.4µM*!	.	21.4%
Cc1c(C(=O)OC[C@H]2CCCO2)[nH]c2c1C(=O)CC(c1ccco1)C2 (stereo partly specified)	.	50.1µM*	.	.
CCC(=O)Nc1ccc(-c2nc3ncccc3o2)cc1C	30.8%	-10.0%	i	11.2µM*
CCC(C(=O)Nc1c(C)cc(C)cc1C)n1c(=O)c(-c2ccccc2NC(C)=O)nc2ccccc21 (stereo unspecified)	-9.5%	89.1µM*	i	-7.4%
COc1cc2ncnc(Nc3ccc(F)c(Cl)c3)c2cc1OCCCN1CCOCC1	?	12.6µM*!	i	-32.4%
CC(C)(C)c1ccc(-c2nc(SCC(=O)Nc3ccc(Cl)cc3)[nH]c(=O)c2C#N)cc1	-15.4%	20µM*	i	-10.2%

Compound activity from PubChem BioAssay.
